# Source: PubChem BioAssay (NCI)
# The panel holds about 83,000 compounds, 20% with a hit somewhere; the sample as a whole holds those more often.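 Growth was measured after 48 h exposure to one concentration of compound in 96-well plates. Values under 10 count as active.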 A number with no mark means an inactive call. Activity calls are given as the source filed them.
# Columns and labels:
# Experiment in all cases: NCI-60 one-dose screen, 48 h (100 = growth as untreated, 0 = no growth, -100 = all killed)
# Details in all cases: 10 µM unless noted
# [1] = test system: DU-145 prostate
# [2] = test system: K-562 leukemia
# [3] = test system: MALME-3M melanoma
# [4] = test system: MDA-MB-231 breast
# [5] = test system: RXF 393 renal
# [6] = test system: SF-268 CNS
# [7] = test system: SF-295 CNS
# [8] = test system: SF-539 CNS
# [9] = test system: UACC-257 melanoma
# [10] = test system: M14 melanoma
# [11] = test system: HCT-15 colon
# [12] = test system: HT29 colon
# [13] = test system: SNB-75 CNS
# [14] = test system: SNB-19 CNS
# [15] = test system: U251 CNS
# [16] = test system: PC-3 prostate
# [17] = test system: SK-MEL-5 melanoma
# [18] = test system: UACC-62 melanoma
# [19] = test system: LOX IMVI melanoma
# [20] = test system: SK-MEL-28 melanoma
Compound,growth [1],growth [2],growth [3],growth [4],growth [5],growth [6],growth [7],growth [8],growth [9],growth [10],growth [11],growth [12],growth [13],growth [14],growth [15],growth [16],growth [17],growth [18],growth [19],growth [20]
CC1(C)[C@@H](NOCCCN)CC[C@]2(C)[C@H]3C(=O)C=C4[C@@H]5C[C@](C)(C(=O)O)CC[C@]5(C)CC[C@@]4(C)[C@]3(C)CC[C@@H]12,-49.8% [100 µM] (active),-8.83% [100 µM] (active),-100% [100 µM] (active),-88.4% [100 µM] (active),-54.3% [100 µM] (active),-51.8% [100 µM] (active),-56.3% [100 µM] (active),-93.5% [100 µM] (active),-44.5% [100 µM] (active),-20.3% [100 µM] (active),-15% [100 µM] (active),-57.8% [100 µM] (active),-56.5% [100 µM] (active),-54.9% [100 µM] (active),-71.6% [100 µM] (active),-19.6% [100 µM] (active),-51.4% [100 µM] (active),-100% [100 µM] (active),-82.6% [100 µM] (active),-80.7% [100 µM] (active)
O=[N+]([O-])c1cc(CCl)ccc1OCCBr,95.7%,115%,107%,108%,110%,101%,99.7%,97.9%,105%,98.3%,91.1%,96.7%,86.6%,107%,101%,98.1%,98.6%,96.8%,95%,110%
C[C@H]1[C@H](C)CC[C@]2(C(=O)N3CCN(C)CC3)CC[C@]3(C)C(=CC[C@@H]4[C@@]5(C)C/C(=C/c6ccco6)C(=O)C(C)(C)[C@@H]5CC[C@]43C)[C@H]12,50.4% [100 µM],28.2% [100 µM],45.7% [100 µM],15.6% [100 µM],55.1% [100 µM],50.3% [100 µM],29.8% [100 µM],46.2% [100 µM],22.5% [100 µM],48.8% [100 µM],32.5% [100 µM],26.3% [100 µM],62.3% [100 µM],47.7% [100 µM],17.4% [100 µM],29.9% [100 µM],-46.8% [100 µM] (active),32.8% [100 µM],-6.24% [100 µM] (active),35% [100 µM]
CN(Cc1cccc(C(F)(F)F)c1)C(=O)[C@@H](CC(=O)N1CCC(N2CCCCC2)CC1)N1C(=O)[C@@H](N2C(=O)OC[C@@H]2c2ccccc2)[C@H]1/C=C/c1ccccc1,103%,65.7%,96.8%,55.7%,76.3%,77.8%,90.8%,81.9%,88.9%,98.7%,94.1%,86.6%,81.3%,81%,67.1%,67.1%,34.5%,96.2%,69.2%,93.3%
OC(c1ccc(Cl)cc1)(c1ccc(Cl)cc1)C(O)(c1ccc(Cl)cc1)c1ccc(Cl)cc1,61.3%,32.4%,70.9%,39.8%,16.2%,38.9%,-2.57% (active),87.2%,64.7%,35.6%,33.8%,24%,27.8%,40.5%,46.6%,33.5%,71.7%,50.8%,11.2%,73.7%
C=C(C)C1CCC2(C(=O)O)CCC3(C)C(CCC4C5(C)CCC(OC(=O)NCc6ccccc6)C(C)(C)C5CCC43C)C12 (stereo not given),56.2%,28.5%,72.1%,53.6%,60.2%,65.4%,41.9%,53.5%,29.3%,45.6%,40.8%,43.5%,75.7%,65.4%,40.6%,41.2%,28.4%,33.9%,39.8%,61.5%
c1cc2ccc3cc2cc1CNCCN1CCNCc2ccc4ccc(cc4c2)CNCCN(CCNC3)CCNCc2ccc3ccc(cc3c2)CNCC1,-10.1% (active),12.6%,-13% (active),-23.7% (active),11.4%,-13.6% (active),66.8%,-41% (active),100%,96.3%,94.5%,1.47% (active),-12.6% (active),-7.68% (active),-4.66% (active),-0.11% (active),88.6%,30.1%,-7.72% (active),62.8%
Cc1ccc(NC(=S)/N=c2/n(-c3ccccc3)nc3n2CCN3C2=NCCN2)cc1,111%,121%,113%,92.9%,101%,109%,99.3%,102%,109%,82.8%,107%,99.1%,80.6%,119%,108%,85.6%,101%,99.2%,108%,108%
CC(C)C1=NOC(=O)C1=Cc1cn(-c2ccccc2)nc1-c1ccc(Br)cc1,92.9%,43.4%,87.7%,91.5%,70.3%,102%,96.8%,78.5%,100%,76.6%,74.3%,60.3%,65.6%,90.3%,73.7%,82.3%,97.2%,76.1%,26.4%,83.4%
CC(C)(C)c1cc(C(=O)Nc2ccccc2C(=O)NCCN)cc(C(C)(C)C)c1,15.8%,-11.2% (active),47.7%,-69.4% (active),-89.3% (active),57.5%,-69.4% (active),63.4%,63.2%,-73.9% (active),-56.7% (active),-41.3% (active),66.5%,-46.1% (active),-57.3% (active),4.8% (active),46%,-58.3% (active),-98.5% (active),-84% (active)
COc1cc(-c2nc(SCCC(C)C)nc(Nc3ccc(S(N)(=O)=O)cc3)c2C#N)cc(OC)c1OC,43.1%,7.52% (active),19.1%,25.1%,10.1%,42.4%,21.8%,38.6%,46%,20.6%,14%,2.83% (active),47.6%,54.3%,31.5%,9.42% (active),37.4%,45.7%,5.65% (active),59.1%
Cn1cc(-c2nnc(-c3cn(C)c4ncc(Br)cc34)o2)c2ccccc21,103%,49.1%,75.2%,75.3%,70.8%,89.1%,89.3%,92.1%,98.5%,96.4%,53.3%,87.7%,65.8%,87.6%,94.3%,77.2%,80.1%,70.8%,92.3%,91.7%
CCN1c2ccccc2C(Cl)(c2ccc(N(C)C)cc2)c2ccccc21,74.1%,60.8%,9.82% (active),70.3%,59.4%,54.2%,88.4%,93.7%,70.3%,72.9%,73.6%,3.81% (active),68.5%,53.8%,19.5%,25.6%,78.9%,51.6%,18.9%,86.2%
CCOC(=O)/C(C#N)=C(\C)CCc1ccccc1,132%,142%,96.5%,109%,97.3%,120%,114%,91.8%,89.4%,92.2%,87.7%,98.6%,52.3%,104%,96.4%,92.7%,98.4%,110%,96.9%,97.7%
